According to PubChem BioAssay (NCATS):
Results filed as inconclusive are left out. A call without a number means that no potency is given here. Calls of active or inactive are those of the source. The call rests on the fitted dose curve; in most records, active means well fitted curve in the direction sought with a large enough effect; inconclusive means small, poorly fitted or top-dose-only effect, or another doubt; inactive means no such curve, though single readings can be large; an effect the other way counts as inactive or inconclusive.

Legend:
[1] = Viability counterscreen for antagonist of constitutive androstane receptor (CAR) against the NCATS DSHEA and TCM libraries (AID 1794837);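 further: compound exposure lasted 24 h before viability reading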
Summary of the method: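 Cells: HepG2 line carrying CYP2B6 reporter and hCAR, seeded and attached 5 h. Then pin-transferred test substances plus agonist CITCO at 48 uM final; 24 h incubation; fluorogenic viability reagent, 1 h.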

[2] = Viability counterscreen for agonist of constitutive androstane receptor (CAR) against the NCATS DSHEA and TCM libraries (AID 1794838);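 further: HepG2 cells with CYP2B6 reporter and hCAR plus 0.75 µM PK11195 antagonist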
Summary of the method: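 Cell health was measured as CellTiter-Fluor signal in HepG2-CYP2B6-hCAR cells treated for 24 h with substances alongside the hCAR antagonist PK11195 (0.75 uM final).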

[3] = biological target: Nuclear receptor subfamily 1 group I member 3 (Homo sapiens) (UniProt Q14994); experiment: Primary qHTS for agonist of constitutive androstane receptor (CAR) against the NCATS DSHEA and TCM libraries (AID 1794839);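 further: HepG2 cells expressing human CAR with a CYP2B6 reporter plus PK11195 antagonist; luciferase reporter luminescence read with ONE-Glo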
Summary of the method: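 qHTS, agonist mode: HepG2-CYP2B6-hCAR, 2,500 cells/well, 5 h attach; cpds + PK11195 0.75 µM final; 24 h, 37 °C, 5% CO2. Readouts: CellTiter-Fluor (405/540 nm), then ONE-Glo luminescence.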

[4] = HepG2 viability counterscreen (readout 2: ATP content) against the NCATS DSHEA and TCM libraries (AID 1794840)
Summary of the method: (§1)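 Same wells read twice: first fluorescence from cleaved GF-AFC substrate (25 uM final, 30 min, 37C) for live-cell protease, then CellTiter-Glo luminescence after 30 min at room temperature for ATP. HepG2 cells were exposed ~24 h to substances.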

[5] = HepG2 viability counterscreen (readout 1: protease activity) against the NCATS DSHEA and TCM libraries (AID 1794841);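 further: cells exposed to compounds for about 24 h before the protease read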
Summary of the method: as §1

[6] = biological target: Cytochrome P450 3A4 (Homo sapiens) (UniProt P08684); experiment: qHTS for inhibitors of CYP3A4 against the NCATS DSHEA and TCM libraries (AID 1919971); further: potency means the concentration at half of the fitted maximal effect
Summary of the method: (§2)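 Each CYP isoform and its pro-luciferin substrate, at isoform-specific final concentrations, were preincubated 15 min at RT with substances. NADPH regeneration solution (1x) started a 30-45 min reaction, and P450-Glo luminescence was read.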

[7] = biological target: Cytochrome P450 2D6 (Homo sapiens) (UniProt P10635); experiment: qHTS for inhibitors of CYP2D6 against the NCATS DSHEA and TCM libraries (AID 1919972)
Summary of the method: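 CYP2D6 enzyme with pro-luciferin substrate in manufacturer buffer (typically 100 mM KPO4), preincubated 15 min RT with substances (most at 19.5 nM upward); NADPH regeneration system (1x) started 30–45 min RT reaction; P450-Glo luminescence read after 30 min; quinidine as intraplate control.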

[8] = biological target: Cytochrome P450 2C9 (Homo sapiens) (UniProt P11712); experiment: qHTS for inhibitors of CYP2C9 against the NCATS DSHEA and TCM libraries (AID 1919973); further: potency means the concentration at half of the fitted maximal effect
Summary of the method: as §2

[9] = biological target: Cytochrome P450 2C19 (Homo sapiens) (UniProt P33261); experiment: qHTS for inhibitors of CYP2C19 against the NCATS DSHEA and TCM libraries (AID 1919974);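 further: luminescence from luciferin released by CYP2C19 oxidation of a pro-luciferin substrate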; further: potency means the concentration at half of the fitted maximal effect
Summary of the method: as §2

[10] = KB-3-1 P-gp reporter qHTS against the NCATS DSHEA and TCM libraries (AID 1919975)
Summary of the method: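 KB-3-1 parental line, 1536-well qHTS: cells seeded, ~4 h attachment, pintool compound addition, ~72 h at 37C, then CellTiter-Glo, 30 min RT, luminescence. Concentration-response format.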

[11] = biological target: Cytochrome P450 1A2 (Homo sapiens) (UniProt P05177); experiment: qHTS for inhibitors of CYPIA2 against the NCATS DSHEA and TCM libraries (AID 1919976); further: series mostly up to about 37 µM
Summary of the method: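 Reaction started with 1x NADPH regeneration solution and run 30-45 min, room temperature, protected from light, after compounds sat 15 min with CYP1A2 and pro-luciferin substrate. P450-Glo detection gave luminescence; furafylline served as control.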

[12] = qHTS Counterscreen for compound interference against the NCATS DSHEA and TCM libraries (AID 1919978); settings: firefly luciferase detection reagent interference, luminescence;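 further: compounds preincubated with 1 µM D-luciferin or buffer before detection reagent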
Summary of the method: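 Compounds, titrated from 19.5 nM to 39.8 uM final, were pinned onto 1 uM D-luciferin or plain 100 mM potassium phosphate. After 15 min at room temperature, luciferin detection reagent was added for 30 min before the luminescence read.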

[13] = Dual reporter qHTS for agonist of Pregnane X Receptor (hPXR) against the NCATS DSHEA and TCM libraries: Fluorescence readout (AID 1920058)
Summary of the method: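 Viability readout (CellTiter-Fluor, 405/540 nm, 1 h) from agonist-mode PXR dual reporter in hPXR-Luc HepG2 cells. Substances ~24 h, 37 °C, 5% CO2; rifampicin reference, tetraoctyl ammonium bromide cytotoxic control.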

[14] = biological target: Nuclear receptor subfamily 1 group I member 2 (Homo sapiens) (UniProt O75469); experiment: Dual reporter qHTS for agonist of Pregnane X Receptor (hPXR) against the NCATS DSHEA and TCM libraries: Luminescence readout (AID 1920059)
Summary of the method: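 hPXR-Luc HepG2 cells, 2000/well in 5% charcoal-stripped FBS medium, attached 5 h, then exposed 24 h at 37C to compounds. Viability by CellTiter-Fluor, then luciferase luminescence with ONE-Glo.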

[15] = biological target: Nuclear receptor subfamily 1 group I member 2 (Homo sapiens) (UniProt O75469); experiment: Dual reporter qHTS for antagonist of Pregnane X Receptor (hPXR) against the NCATS DSHEA and TCM libraries: Luminescence Readout (AID 1920060);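 further: HepG2 cells carrying hPXR luciferase reporter stimulated with rifampicin at 2 µM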
Summary of the method: (§3)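 HepG2 hPXR-Luc, 2000 cells/well, charcoal-stripped FBS medium; 5 h attach; RIF 2 uM final; 24 h 37C/5% CO2; CellTiter-Fluor 1 h, fluor 405/540; ONE-Glo 30 min RT, lum.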

[16] = Dual reporter qHTS for antagonist of Pregnane X Receptor (hPXR) against the NCATS DSHEA and TCM libraries: Fluorescence Readout (AID 1920061)
Summary of the method: as §3

Sequence of Nuclear receptor subfamily 1 group I member 2 (Homo sapiens) (O75469 whole entry, looked up): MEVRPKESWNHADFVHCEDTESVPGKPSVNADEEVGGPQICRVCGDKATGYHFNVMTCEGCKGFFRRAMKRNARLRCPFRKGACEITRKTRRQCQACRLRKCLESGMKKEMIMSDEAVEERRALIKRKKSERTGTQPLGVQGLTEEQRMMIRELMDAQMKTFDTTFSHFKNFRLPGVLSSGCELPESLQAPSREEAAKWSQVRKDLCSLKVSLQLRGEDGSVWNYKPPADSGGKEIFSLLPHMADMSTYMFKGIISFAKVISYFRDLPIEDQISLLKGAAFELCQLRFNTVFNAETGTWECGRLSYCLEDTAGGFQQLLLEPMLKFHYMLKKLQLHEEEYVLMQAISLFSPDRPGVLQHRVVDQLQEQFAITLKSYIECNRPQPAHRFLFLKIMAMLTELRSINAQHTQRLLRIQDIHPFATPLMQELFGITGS
Sequence of Cytochrome P450 2D6 (Homo sapiens) (P10635 whole entry, looked up): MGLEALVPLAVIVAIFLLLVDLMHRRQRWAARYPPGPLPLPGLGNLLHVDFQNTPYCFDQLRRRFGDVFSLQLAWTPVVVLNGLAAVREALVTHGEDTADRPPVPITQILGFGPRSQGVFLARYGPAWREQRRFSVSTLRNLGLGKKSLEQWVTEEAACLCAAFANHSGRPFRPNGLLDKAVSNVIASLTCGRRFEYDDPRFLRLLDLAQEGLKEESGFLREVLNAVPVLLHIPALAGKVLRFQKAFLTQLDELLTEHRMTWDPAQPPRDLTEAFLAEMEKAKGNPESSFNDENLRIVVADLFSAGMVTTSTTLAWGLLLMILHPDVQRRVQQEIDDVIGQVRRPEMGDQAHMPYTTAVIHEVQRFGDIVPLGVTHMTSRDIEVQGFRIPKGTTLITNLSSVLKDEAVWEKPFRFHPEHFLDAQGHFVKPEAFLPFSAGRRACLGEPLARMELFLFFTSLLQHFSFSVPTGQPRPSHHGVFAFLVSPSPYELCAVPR
Sequence of Cytochrome P450 2C19 (Homo sapiens) (P33261 whole entry, looked up): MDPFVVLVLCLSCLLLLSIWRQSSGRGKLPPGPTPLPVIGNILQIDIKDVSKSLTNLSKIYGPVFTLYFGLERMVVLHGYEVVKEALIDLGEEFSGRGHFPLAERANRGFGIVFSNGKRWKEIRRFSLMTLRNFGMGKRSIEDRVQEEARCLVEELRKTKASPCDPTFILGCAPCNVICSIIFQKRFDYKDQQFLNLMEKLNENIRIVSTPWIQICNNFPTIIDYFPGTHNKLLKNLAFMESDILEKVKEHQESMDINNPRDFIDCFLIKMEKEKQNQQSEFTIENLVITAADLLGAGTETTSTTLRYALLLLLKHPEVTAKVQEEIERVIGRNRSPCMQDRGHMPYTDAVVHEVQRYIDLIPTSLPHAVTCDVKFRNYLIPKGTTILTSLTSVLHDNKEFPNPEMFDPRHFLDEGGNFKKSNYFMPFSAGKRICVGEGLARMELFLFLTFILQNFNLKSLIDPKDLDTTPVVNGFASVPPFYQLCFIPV
Sequence of Cytochrome P450 1A2 (Homo sapiens) (P05177 whole entry, looked up): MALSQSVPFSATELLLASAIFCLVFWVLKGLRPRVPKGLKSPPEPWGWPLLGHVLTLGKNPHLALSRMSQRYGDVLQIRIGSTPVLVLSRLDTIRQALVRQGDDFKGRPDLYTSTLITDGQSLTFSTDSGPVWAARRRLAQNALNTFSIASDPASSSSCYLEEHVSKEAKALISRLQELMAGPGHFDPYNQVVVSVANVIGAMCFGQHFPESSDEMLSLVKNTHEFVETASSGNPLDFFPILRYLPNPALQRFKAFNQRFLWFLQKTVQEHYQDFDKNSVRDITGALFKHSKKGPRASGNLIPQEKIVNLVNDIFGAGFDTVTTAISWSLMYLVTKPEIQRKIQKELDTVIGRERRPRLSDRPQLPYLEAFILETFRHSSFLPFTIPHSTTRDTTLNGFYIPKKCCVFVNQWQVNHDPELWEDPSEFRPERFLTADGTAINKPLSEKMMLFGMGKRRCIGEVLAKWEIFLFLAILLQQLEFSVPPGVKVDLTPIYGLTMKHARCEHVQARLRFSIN
Sequence of Cytochrome P450 2C9 (Homo sapiens) (P11712 whole entry, looked up): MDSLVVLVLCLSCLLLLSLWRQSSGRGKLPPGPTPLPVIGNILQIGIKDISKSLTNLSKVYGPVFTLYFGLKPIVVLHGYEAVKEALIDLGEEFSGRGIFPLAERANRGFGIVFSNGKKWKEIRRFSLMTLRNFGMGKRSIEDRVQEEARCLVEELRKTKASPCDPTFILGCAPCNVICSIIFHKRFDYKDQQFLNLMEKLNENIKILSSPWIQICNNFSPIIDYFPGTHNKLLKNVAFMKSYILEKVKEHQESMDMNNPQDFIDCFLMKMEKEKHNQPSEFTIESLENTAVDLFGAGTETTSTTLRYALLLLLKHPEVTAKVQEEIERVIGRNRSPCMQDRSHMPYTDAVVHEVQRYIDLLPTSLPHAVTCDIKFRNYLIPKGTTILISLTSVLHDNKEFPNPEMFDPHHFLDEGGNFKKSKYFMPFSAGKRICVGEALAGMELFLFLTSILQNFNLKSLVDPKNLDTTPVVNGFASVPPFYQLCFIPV
Sequence of Cytochrome P450 3A4 (Homo sapiens) (P08684 whole entry, looked up, canonical isoform): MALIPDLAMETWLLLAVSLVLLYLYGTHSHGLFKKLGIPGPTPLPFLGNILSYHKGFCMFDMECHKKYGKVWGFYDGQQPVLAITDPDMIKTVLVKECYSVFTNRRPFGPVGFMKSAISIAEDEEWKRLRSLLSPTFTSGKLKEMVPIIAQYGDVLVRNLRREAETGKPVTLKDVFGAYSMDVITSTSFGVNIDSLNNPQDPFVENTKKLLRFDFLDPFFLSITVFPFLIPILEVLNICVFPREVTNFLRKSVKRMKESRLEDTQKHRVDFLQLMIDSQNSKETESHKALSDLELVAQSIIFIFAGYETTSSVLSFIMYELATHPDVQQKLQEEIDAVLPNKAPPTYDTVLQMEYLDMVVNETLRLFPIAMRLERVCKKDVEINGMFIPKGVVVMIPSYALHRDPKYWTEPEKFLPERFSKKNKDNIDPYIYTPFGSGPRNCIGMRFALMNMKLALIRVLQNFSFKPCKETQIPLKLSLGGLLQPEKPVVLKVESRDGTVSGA
Sequence of Nuclear receptor subfamily 1 group I member 3 (Homo sapiens) (Q14994 whole entry, looked up): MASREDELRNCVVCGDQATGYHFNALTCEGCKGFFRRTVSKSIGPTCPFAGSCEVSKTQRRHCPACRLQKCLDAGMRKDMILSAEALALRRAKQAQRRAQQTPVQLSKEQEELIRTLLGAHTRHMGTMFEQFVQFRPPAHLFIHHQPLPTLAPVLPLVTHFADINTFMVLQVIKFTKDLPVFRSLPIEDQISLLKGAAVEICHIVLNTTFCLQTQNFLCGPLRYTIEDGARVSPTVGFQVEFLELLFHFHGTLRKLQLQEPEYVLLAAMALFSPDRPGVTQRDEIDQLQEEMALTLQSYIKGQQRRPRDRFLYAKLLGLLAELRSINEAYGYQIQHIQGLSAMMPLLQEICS

SMILES | outcome [1] | outcome [2] | Potency [3] | outcome [4] | outcome [5] | Potency [6] | Potency [7] | Potency [8] | Potency [9] | outcome [10] | Potency [11] | max response [12] | outcome [13] | Potency [14] | outcome [15] | outcome [16]
COc1ccc(C(=O)O)cc1 | inactive | inactive | inactive | inactive | inactive | inactive | inactive | inactive | inactive | inactive | inactive | -1.54% (inactive) | inactive | inactive | inactive | inactive
O=C(O)[C@H]1O[C@@H](Oc2c(-c3ccc(O)c(O)c3)oc3cc(O)cc(O)c3c2=O)[C@H](O)[C@@H](O)[C@@H]1O | inactive | inactive | inactive | inactive | inactive |  | inactive | 14.1 µM (active) | 3.98 µM (active) | inactive |  | 3.23% (inactive) | inactive | inactive | inactive | inactive
CC(C)c1ccc(C=O)cc1 | inactive | inactive | inactive | inactive | inactive | inactive | inactive | inactive | inactive | inactive | inactive | -3.36% (inactive) | inactive | inactive | inactive | inactive
CC12CC3(O)OC(O1)C1(COC(=O)c4ccc(O)cc4)C3CC21OC1OC(CO)C(O)C(O)C1O (stereo unspecified) | inactive | inactive | inactive | inactive | inactive | inactive | inactive | inactive | inactive | inactive | inactive | 4.47% (inactive) | inactive | inactive | inactive | inactive
CC1=CCC(=C(C)C)CC1 | inactive | inactive | inactive | inactive | inactive | 39.8 µM (active) | inactive | inactive |  | inactive | inactive | 2.83% (inactive) | inactive | inactive | inactive | inactive
C[C@@H]1OC(O[C@H]2[C@H](O)[C@@H](O)[C@H](OC[C@H]3O[C@@H](OC(=O)[C@]45CCC(C)(C)C[C@@H]4C4=CCC6[C@@]7(C)CC[C@H](OC8OC[C@H](O)[C@H](O)[C@H]8OC8O[C@@H](C)[C@H](O)[C@@H](O)[C@H]8O)[C@@](C)(CO)C7CC[C@@]6(C)[C@]4(C)CC5)[C@H](O)[C@@H](O)[C@@H]3O)O[C@@H]2CO)[C@H](O)[C@H](O)[C@H]1O (stereo partly specified) | inactive | inactive | inactive | inactive | inactive | inactive |  | inactive | inactive | inactive | inactive | -2.4% (inactive) | inactive | inactive | inactive | 
